Experimental findings from PubChem BioAssay (NCI) are described below.

Structures are written as SMILES. The panel holds about 83,000 compounds, 20% with a hit somewhere; the sample as a whole holds those more often.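 Results are percent growth after 48 hours of single-concentration exposure. 100 means growth as in untreated cells, lower positive values show inhibition; negative values down to -100 show cell death.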 Values without a mark were called inactive. The source made the active and inactive calls. Rule for the calls: active = growth percent below 10; inactive = the rest.

Common to all, as to assay: NCI-60 one-dose screen, 48 h (100 = growth as untreated, 0 = no growth, -100 = all killed)
Holding throughout (details): 10 µM unless noted

Assay [1] concerns NCI-H23 lung.
In assay [2] the test system is NCI-H226 lung.
Assay [3] relates to NCI-H322M lung.
In assay [4] the test system is HOP-62 NSCLC.
Assay [5] has as its system NCI-H460 lung.
The subject of assay [6] is HOP-92 NSCLC.
For assay [7], the system named is A549/ATCC NSCLC.
Assay [8] has as its system 786-0 renal.
The test system of assay [9] is COLO 205 colon.
Assay [10] has as its system DU-145 prostate.
The test system of assay [11] is K-562 leukemia.
Assay [12] deals with MALME-3M melanoma.
Assay [13] concerns MDA-MB-231 breast.
The test system of assay [14] is RXF 393 renal.
In assay [15] the test system is SF-268 CNS.
The subject of assay [16] is SF-295 CNS.
Assay [17] deals with SF-539 CNS.
For assay [18], the system named is UACC-257 melanoma.
For assay [19], the system named is M14 melanoma.
Assay [20] relates to NCI-H522 lung.

As for `O=C1c2cccnc2C(=O)c2c1c(C(=O)OCCc1ccccn1)c1ccccn21`, the growth is -55.8% (active) in assay [1]; -50.1% (active) in assay [2]; -53.3% (active) in assay [3]; -79% (active) in assay [4]; -71% (active) in assay [5]; 15.1% in assay [6]. The growth is -65.9% (active) in assay [7]; -63.2% (active) in [8]; -62.3% (active) in [9]; -87.9% (active) in [10]; -2.55% (active) in assay [11]; -57.5% (active) in assay [12]. Further, the growth is 5.98% (active) in assay [13]; -46.6% (active) in assay [14]; -1.63% (active) in assay [15]; -50.9% (active) in assay [16]; -57.2% (active) in assay [17]; -53.2% (active) in assay [18]. In addition, the growth in assay [19] is -70.5% (active).
Turning to `N[C@@H]1CCC[C@H]1NCCCCN1C(=O)c2cccc3cc([N+](=O)[O-])cc(c23)C1=O`, the growth in assay [1] is 39.3%; in [2] it was 11%; in [3], 41.2%; in [4], 31.7%; in [5] it was 6.71% (active); in [6], 34.5%. Moreover, the growth in assay [7] was 22.4%; in assay [8], 25%; in [9], 22.8%; in assay [10] it was 22.2%; in assay [11], 18.6%; in assay [12], 57.5%. In addition, the growth is 45.1% in [13]; 32.3% in assay [14]; 34.3% in [15]; 55.5% in [16]; 32.7% in assay [17]; 61.2% in assay [18]. The growth in assay [19] was 63.7%.
For the compound `Oc1ccc(-c2nc3ccc4[nH]ncc4c3c3c2CCCC3)c(F)c1`, the growth in [1] was 29.5%; in [2], 56.4%; in [3] it was 37.8%; in [4], 35.7%; in assay [5] it was 29%; in assay [6] it was 68.9%. The growth was -4.04% (active) in [20]; 15.7% in assay [7]; 29.4% in assay [8]; 77.4% in [9]; 37% in assay [10]; 19.5% in [11]. Moreover, the growth in assay [12] is 24.9%; in assay [13] it was 59.9%; in [14] it was 16%; in assay [15] it was 36.5%; in [16] it was 43.6%; in [17], 15.6%. Further, the growth in assay [18] was 44.5%; in assay [19] it was 16.7%.
Consider `C/C=C1/CN(CCCCC)CC[C@H]1C(=O)c1cc2ccccc2[nH]1`, for which the growth in assay [1] was 85.1%; in [2] it was 92.9%; in assay [3] it was 86.6%; in assay [4], 85.5%; in assay [5], 97.3%; in [6], 52.3%. For the same compound, the growth is 100% in assay [7]; 99.9% in assay [8]; 98.9% in assay [9]; 99% in assay [10]; 69.6% in [11]; 91.4% in [12]. For the same compound, the growth in assay [13] was 88.5%; in assay [14], 94.1%; in [15] it was 89.8%; in [16], 94.5%; in assay [17], 98.9%; in assay [18], 108%. The growth in [19] is 90.2%.
As to `COc1ccc(C2[C@@H](Cl)C(=O)N2c2cc(OC)c(OC)c(OC)c2)cc1Cl` (stereo not given in full), the growth was 34.9% in [1]; 59.8% in assay [2]; 40% in assay [3]; 21% in [4]; 5.19% (active) in assay [5]; 33.6% in assay [6]. The growth in assay [7] was 14.8%; in assay [8], 5.5% (active); in assay [9], -50.2% (active); in assay [10], 6.13% (active); in assay [11] it was 5.8% (active); in assay [12] it was 69.1%. For the same compound, the growth in [13] is 33.5%; in assay [14], -2.33% (active); in assay [15], 26.1%; in assay [16] it was 8.96% (active); in [17], 9.09% (active); in assay [18] it was 31.5%. Moreover, in [19], the growth was -4.46% (active).
With `CCCCC#Cc1c(I)n(C2OC(CO[Si](C)(C)C(C)(C)C)C3OC(C)(C)OC32)c(=O)n(C(=O)c2ccccc2)c1=O` (stereo not given), the growth in [1] is 51.9%; in assay [2], 67.7%; in assay [3], 110%; in assay [4], 94.8%; in assay [5] it was 68.5%; in [6] it was -37.6% (active). The growth in assay [20] was 71%; in assay [7], 67.7%; in assay [8], 64.1%; in [9], -46.9% (active); in [10] it was 74.7%; in assay [11], 6.35% (active). Further, the growth was 1.91% (active) in assay [12]; 10.1% in assay [13]; -56.8% (active) in assay [14]; 36.8% in [15]; 74% in assay [16]; 3.54% (active) in assay [17]. The growth in assay [18] was 77.6%; in assay [19], 78.6%.
For the compound `c1ccc(-c2nc3ccccc3[nH]2)c(OCCCCCOc2ccccc2-c2nc3ccccc3[nH]2)c1`, the growth is 80.1% in assay [1]; 85.2% in [2]; 103% in assay [3]; 124% in assay [4]; 59.6% in [5]; -21.4% (active) in [6]. Also, the growth in assay [20] was 66.1%; in assay [7], 8.77% (active); in assay [8], 93%; in assay [9] it was 112%; in assay [10] it was 39.9%; in assay [11], -11.6% (active). The growth in assay [12] was 66.2%; in [13], 70.5%; in assay [14], 81.1%; in assay [15], 55.1%; in [16], 87.3%; in [17], 7.96% (active). Also, the results for the growth in assay [18] and in [19] were 71% and 95.1%, respectively.
Take `CNC(=O)c1cc(Oc2ccc3c(c2)sc2nc(-c4cc(C(F)(F)F)cc(C(F)(F)F)c4)cn23)ccn1`: the growth in [1] is 44.8%; in assay [2] it was 26.8%; in [3], 89.8%; in assay [4], 25.4%; in assay [5], 38.3%; in assay [6], 27%. The growth in [7] was 39.5%; in assay [8], 61.3%; in assay [9] it was 55.3%; in [10], 67.7%; in assay [11] it was 29.4%; in assay [12] it was 47.1%. Also, the growth in assay [13] was 48.2%; in assay [14], 79.8%; in assay [15], 65.1%; in assay [16], 36.2%; in assay [17], 52.4%; in assay [18], 34.5%. In assay [19], the growth is 69.3%.
